Assay outcomes (PubChem)
Many of the other results were omitted from the sample, so hits are more common in it than they were.
Tg IFNy HTS – blocks Toxoplasma gondii growth in the presence of IFN-gamma. Toxoplasma gondii growth in IFN-gamma-treated host cells; active compounds read low. actives 3.8% (n = 69,000). activity change, negative = inhibition, % (concentration not given with the values); in the data active = activity change below about -70%, passing the limit was not always enough;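 also: host cells are HeLa cells infected with Toxoplasma gondii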
Large screens that a line does not name were inactive; ! = not confirmed by another sample.

CCN1C(=O)CCc2cc(NS(=O)(=O)c3cccc(C)c3)ccc21	none
C[C@@H]1CN([C@H](C)CO)C(=O)c2cc(NS(=O)(=O)c3cn(C)cn3)ccc2O[C@H]1CN(C)C(=O)Nc1cccc2ccccc12	none
Cc1ccc(S(=O)(=O)Nc2ccc3c(c2)C(=O)N([C@@H](C)CO)C[C@H](C)[C@H](CN(C)Cc2ccc(C(F)(F)F)cc2)O3)cc1	none
Cc1c(NCc2cccnc2)cccc1C(=O)N1C[C@@H](C)O[C@@H](C)C1	Tg IFNy HTS -83
COc1ccc(CN2CCC(C(=O)c3ccc(OC)cc3)C2c2ccc(F)cc2)cc1 (stereo not drawn)	none
Clc1ccccc1CNc1nc(-c2nnc(-c3ccccc3)o2)nc2ccccc12	none
CS(=O)(=O)N1CCCC12CCCN(C(=O)c1ccno1)C2 (stereo not drawn)	none
O=C1NC(=Nc2ccc(Cl)cc2)SC1Cc1ccccc1 (stereo not drawn)	Tg IFNy HTS -91.9
S=C(c1ccc2c(c1)OCO2)N1CCCCC1	none
O=C(O)C[C@@H]1CC[C@@H]2[C@H](COC[C@@H](O)CN2S(=O)(=O)c2ccc(Oc3ccccc3)cc2)O1	none
O=C(Cn1c(=O)ccc2cc(S(=O)(=O)N3CCCC3)ccc21)N1CCc2ccccc21	none
Cc1ccc(NC(=O)Cn2ncc3c(N4CCN(c5ccccn5)CC4)ncnc32)cc1C	none
CCOc1ccccc1-c1nc(Cn2nnc(C(=O)Nc3cc(F)ccc3C)c2C)c(C)o1	none
O=C(Cc1ccccn1)NCCC(=O)Nc1ccccc1F	none
O=C(O)C1C2C=CC(C2)C1C(=O)NC1CCS(=O)(=O)C1 (stereo not drawn)	none
Cc1c(Cl)cccc1NC(=O)CN1C(=O)CCc2cc(S(=O)(=O)N3CCCCC3)ccc21	none
C=CCOC1C2CCC1N(c1ncc(F)cn1)C2 (stereo not drawn)	none
CCS(=O)(=O)Nc1ccc2c(c1)C(=O)N(C)[C@H]1CC[C@@H](CC(=O)NCc3ccc(OC)cc3)O[C@@H]1CO2	none
COc1ccc(C#Cc2cccc(-c3nc(C(=O)N4CCN(Cc5ccccc5)CC4)cc4c3[C@@H](CCO)N(S(=O)C(C)(C)C)C4)c2)cc1OC (stereo partly drawn)	none
Cc1cccc(C(=O)NCCc2csc(-c3ccccc3)n2)c1	none
CCOc1ccccc1NC(=O)c1nnn(Cc2nc(-c3ccc(OC)cc3OC)oc2C)c1C	none
COc1ccc(Cc2nnc(N)s2)cc1	none
CC1=NN(C2CCS(=O)(=O)C2)C(=O)C1(Sc1ccccc1)Sc1ccccc1 (stereo not drawn)	Tg IFNy HTS -93.0
CC(C)(C)N(CCNS(=O)(=O)c1ccc2[nH]c(=O)ccc2c1)Cc1ccco1	none
CCOC(=O)CC1CCCCN1Cc1cc(=O)n2nc(CC)sc2n1 (stereo not drawn)	none
CCn1c(=O)c(-c2nc(-c3ccccn3)no2)c(O)c2ccccc21	none
Nc1nnn(CCOc2nonc2N)n1	none
Cn1c2c(c(=O)n1C)CN(S(=O)(=O)c1ccccc1)CCC2	Tg IFNy HTS -75
CC(C)Cc1nc(CN(C)c2ncnc3c2CCN(C(=O)C2CC2)C3)no1	none
CCN1C(=O)CCc2cc(NS(=O)(=O)c3ccc(Cl)c(Cl)c3)ccc21	Tg IFNy HTS -100
Cc1ccc(C(NC(=O)CN2CCCCCC2=O)c2ccncc2)cc1C (stereo not drawn)	none
Cc1cc2oc(=O)cc(C)c2cc1NC(=O)C1CCOC1 (stereo not drawn)	none
CCOc1ccccc1NC(=O)c1nc(Nc2ccccc2)c2ccccc2n1	Tg IFNy HTS -81.8
COc1ccc(OC)c(NC(=O)c2nnn(Cc3nc(-c4cccc(Cl)c4)oc3C)c2C)c1	none
Cc1ccccc1C(=O)Nc1ccc(-c2nc(Cn3nc(C)c(C)c3C)c(C)o2)cc1	Tg IFNy HTS -97
COc1ccc(/C=C/C(=O)N2CCCC(c3nc(C)ncc3Cc3ccccc3)C2)cc1 (stereo not drawn)	none
CC(C)c1cc(C2CCN(C(=O)Cc3noc4ccccc34)CC2)[nH]n1	none
COc1cc2nccc(Oc3ccc(NC(=O)NC4CC4)c(Cl)c3)c2cc1C(N)=O	none
CCCC(=O)N1CCc2c([nH]c3ccccc23)C1c1ccc(Cl)cc1 (stereo not drawn)	Tg IFNy HTS -104
CCCC(NC(=O)c1cnc(N2CCOCC2)nc1)c1cccs1 (stereo not drawn)	none
Cc1ccc2c(=O)c3ccccc3n(CCCN)c2c1C	Tg IFNy HTS -87!
Cc1cnc(NCc2ccc3c(c2)OCCCO3)nc1N(C)C	none
Cc1ccsc1[C@@H]1CCN(C(=O)CC2=CCCCC2)C[C@H]1O	none
CCc1ccccc1NC(=O)c1nnn(Cc2nc(-c3ccc(Cl)cc3)oc2C)c1C	none
Cc1ccc(-c2nc(Cn3ccn4nc(-c5ccc6c(c5)OCO6)cc4c3=O)c(C)o2)cc1	none
COc1ccc(CN(CCN(C)C)c2ccccn2)cc1	none
COc1ccc(NC(=O)CSc2nc3ccc(C)cc3cc2C#N)cc1	none
CC(=O)Nc1cccc(-n2ccnc2-c2cccc(-n3cccn3)c2)c1	none
Cc1ccc(SC(=O)c2cc(C)n(-c3c(Cl)cc(Cl)cc3Cl)n2)cc1	Tg IFNy HTS -100.0
O=C1c2c(O)cc(O)cc2O[C@H](c2cc(O)c(O)c(O)c2)[C@H]1O	none
CC(=O)N1CCC(C(=O)NCc2ccccc2)(N(C(=O)c2ccc(Br)cc2)c2ccc(C)cc2)CC1	none
O=S(=O)(c1cccc(F)c1)N1CCC2(CC1)COCCN(Cc1cccnc1)C2	none
OCCN1C[C@H]2c3ccccc3C(OCC3CC3)[C@@H]2C1 (stereo partly drawn)	none
Cc1ccc(C(C)C)cc2c(C)ccc1-2	none
CNS(=O)(=O)CCNC(=O)C1CC(=O)N(Cc2ccc(C)cc2)C1 (stereo not drawn)	none
O=C(CC1N=C2c3ccccc3N=C(SCc3cccc(F)c3)N2C1=O)NC1CCCCC1 (stereo not drawn)	none
CN1C(=O)c2cc(NC(=O)Nc3cccc(C#N)c3)ccc2OC[C@H]2O[C@@H](CC(=O)Nc3ccc4c(c3)CCC4)CC[C@@H]21	none
Cc1cc(C2CCCCC2)n(O)c(=O)c1	Tg IFNy HTS -82!
CCN(C)c1ncnc2c1CCN(S(=O)(=O)c1cccs1)CC2	none
COc1cccc(C#Cc2ccc3c(c2)O[C@H](CN(C)C(=O)CN2CCOCC2)[C@H](C)CN([C@H](C)CO)S3(=O)=O)c1	none
Cc1c(-c2ccccc2)n(-c2ccccc2)c2ccccc12	Tg IFNy HTS -90.2
c1ccc2c(-c3cc(NC4CCNCC4)nc4[nH]ccc34)n[nH]c2c1	Tg IFNy HTS -75
Cn1cnnc1Sc1cc(C#N)c(C#N)cc1Sc1nncn1C	none
CCc1ccc(NC(=O)N2CCC3(CC2)NC(=O)c2ccc(Cl)cc2N3CC)cc1	none
O=C(CSCCOc1ccccc1)N1CCOCC1	none
COCCN1CC2CN(c3ncc(F)cn3)CCC2(c2ccccc2)C1 (stereo not drawn)	none
O=c1[nH]cnc2c1ncn2[C@H]1CC[C@@H](CO)O1	none
O=C(CS(=O)(=O)Cc1ccccc1)NCc1ccc2c(c1)OCO2	none
CSc1nc2c(C)csc2c(=O)n1C	none
